# Shown are actives, neighbours in structure and some others; about 12% of the full set was active somewhere.
# PLK1 PBD inh = blocks phosphopeptide binding to human PLK1 polo-box domain. P53350. Plk1 PBD binding of FITC phosphopeptide, fluorescence polarization. Potency, µM, without a hit: max response, negative = inhibition, actives largely listed as inhibitors. actives 2.8% (n = 360,000). AID 720504; also: series mostly up to about 57 µM; % is scaled to controls: 0 for no effect and ±100 for the full control effect; nearly all actives have a fitted effect of over 65% in size
# Target sequence (P53350 whole entry, looked up, the tested form may be a part): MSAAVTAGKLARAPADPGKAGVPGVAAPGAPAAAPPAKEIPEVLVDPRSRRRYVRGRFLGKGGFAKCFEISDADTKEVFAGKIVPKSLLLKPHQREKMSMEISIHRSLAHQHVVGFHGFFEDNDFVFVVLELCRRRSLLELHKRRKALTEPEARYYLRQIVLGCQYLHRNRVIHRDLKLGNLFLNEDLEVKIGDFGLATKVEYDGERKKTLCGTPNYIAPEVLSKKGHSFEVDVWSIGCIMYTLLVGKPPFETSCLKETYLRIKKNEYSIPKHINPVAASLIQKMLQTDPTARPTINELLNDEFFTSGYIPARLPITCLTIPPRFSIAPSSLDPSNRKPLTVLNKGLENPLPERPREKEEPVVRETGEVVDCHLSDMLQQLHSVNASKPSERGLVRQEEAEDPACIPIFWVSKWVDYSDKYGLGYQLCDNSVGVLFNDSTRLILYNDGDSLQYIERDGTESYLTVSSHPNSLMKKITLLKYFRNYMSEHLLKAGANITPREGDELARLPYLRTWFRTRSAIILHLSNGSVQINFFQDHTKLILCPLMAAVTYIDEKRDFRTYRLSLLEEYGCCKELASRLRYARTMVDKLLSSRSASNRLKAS
# JMJD2A Tudor = JMJD2A Tudor domain (human) inhibition; O75164; AlphaScreen JMJD2A-Tudor / H3K4me3 peptide binding; Potency, µM (highest dose often 114 µM), for inactives: at the top dose activity change, negative = inhibition, most hits filed as inhibitors; actives 4.4% (n = 390,000); AID 504339; also: % is scaled to controls: 0 for no effect and ±100 for the full control effect; nearly all actives have a fitted effect of over 50% in size
# Sfp inh = Sfp phosphopantetheinyl transferase inhibition | actives 3.5% (n = 310,000) | AID 1490 | Potency, µM, for the others: largest response in the series, negative = inhibition, most hits filed as inhibitors | Biochemical Sfp PPTase activity, qHTS;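 also: the enzyme is Sfp with the accession as filed and its product quenches rhodamine fluorescence; 0% = enzyme reaction without inhibitor and -100% = no enzyme wells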
#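 After 15 min at room temperature with compound, 15 nM Sfp received 5 uM rhodamine-CoA plus 12.5 uM BHQ-2-ybbR (50 mM Hepes pH 7.6, 10 mM MgCl2). Rate came from the fluorescence difference over 30 min, ex 525/em 598 nm.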
# HP1b chromo inh = blocks HP1-beta chromodomain binding to methylated histone tails | AlphaScreen HP1-beta / biotin-H3K9me3 peptide binding | Potency, µM (highest dose often 114 µM), inactives show at the highest dose activity change, negative = inhibition, usual class: inhibitors | actives 0.56% (n = 390,000) | AID 540317; also: nearly all actives have a fitted effect of over 70% in size
#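 AlphaScreen: HP1-beta (50 nM) preformed 30 min with biotin-H3(1-18)K9me3 peptide (50 nM) in PBS pH 7.4, 0.01% Tween-20. Compound added for 30 min at RT, then streptavidin donor/nickel chelate acceptor beads (10 ug/mL) for 30 min.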
# BAZ2B block = BAZ2B (human) inhibition; Q9UIF8; AlphaScreen BAZ2B-H3K14Ac peptide displacement; Potency, µM (highest dose often 114 µM), without a hit: top-dose activity change, negative = inhibition, most hits filed as inhibitors; actives 4.4% (n = 360,000); also: % is scaled to controls: 0 for no effect and ±100 for the full control effect; nearly all actives have a fitted effect of over 60% in size
#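 Complex of BAZ2B and biotin-H3K14Ac (50 nM apiece) forms over 30 min at RT, then faces library compounds up to 110 uM for another 30 min; AlphaScreen beads added, 20 min dark incubation, luminescence read.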
# G9a inh = G9a (human) methyltransferase inhibition | G9a H3K9 monomethylation, AlphaScreen, 2 h | Potency, µM (highest dose often 102 µM), for the others: top-dose activity, negative = inhibition, hits mostly inhibitors | actives 8.8% (n = 350,000); also: % is scaled to controls: 0 for no effect and ±100 for the full control effect; nearly all actives have a fitted effect of over 75% in size
#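 Quantitative HTS format: methyltransferase activity on a biotin-tagged H3K9 peptide is measured by AlphaScreen, using a rabbit anti-monomethyl-H3K9 antibody with streptavidin donor and anti-IgG acceptor beads. Final levels are 20 nM enzyme, 500 nM peptide, 20 uM SAM; 2 h RT.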
# * = called active by the depositor; ? = inconclusive; / = no result shown; [ ] = another dose, or the depositor's remark. Calls follow the shape of the dose curve; as a rule, active = well fitted curve in the direction sought with a large enough effect; inconclusive = small, poorly fitted or top-dose-only effect, or another doubt; inactive = no such curve, though single readings can be large; an effect the other way counts as inactive or inconclusive. Potency is read from the fitted curve at half-maximal effect.
SMILES,PLK1 PBD inh,JMJD2A Tudor,Sfp inh,HP1b chromo inh,BAZ2B block,G9a inh
Cc1cc(C)nc(SCC(=O)NCc2ccco2)n1,-10%,-24%,?,-8%,0%,45µM*
O=C(Nc1ccc(Br)cn1)c1cccc(C(=O)Nc2ccc(Br)cn2)c1,-14%,89µM*,2%,63%,-1%,20%
O=C(NCc1nnnn1-c1ccc(F)cc1)c1ccc(S(=O)(=O)N2CCOCC2)cc1,1%,/,/,/,/,/
N#Cc1cccc(NC(=O)CCNS(=O)(=O)c2ccc3[nH]c(=O)oc3c2)c1,-13%,-13%,5%,29%,-15%,10%
COC(=O)[C@@]12C[C@@H](CC(=O)N3CCCCC3)C(=O)N(CCc3ccc(OC)c(OC)c3)C1=CCC(C)(C)C2,-8%,/,/,/,/,/
CCN(CC(=O)NCc1ccc(Cl)cc1)C(=O)CCc1ccccc1,-12%,-2%,18%,33%,0%,12%
Cc1nn(-c2ncc(C(F)(F)F)cc2Cl)c(=O)n1-c1c(F)cccc1F,3%,-11%,16%,29%,-17%,79µM*
CC(C)NC(=O)Nc1cccc2c1O[C@H](CN(C)S(=O)(=O)c1ccc(F)cc1)[C@@H](C)CN([C@H](C)CO)C2=O,19µM*,?,/,5%,/,/
COc1ccccc1OCC(O)Cn1c(=N)n(Cc2ccccc2)c2ccccc21 (centres undefined),-8%,-25%,-12%,3%,2%,-26%[12.7 µM]
COCC#Cc1ccc2c(c1)O[C@@H](CN(C)C(=O)Nc1ccc(OC)cc1)[C@H](C)CN([C@H](C)CO)S2(=O)=O,-1%,/,/,/,/,/
Cc1[nH]c2ccccc2c1C1=NNC(=Nc2ccc(F)cc2)SC1,-18%,56µM*,22µM*,?,?,?
Oc1ccc(C(=S)N2CCCCC2)cc1,19µM*,-15%,50µM*,-21%,0%,45µM*
Cc1ccc(Cn2ccn(Cc3ccccc3C)c(=O)c2=O)cc1,/,-17%,/,11%,?,-25%[59 µM]
Cc1ccc(S(=O)(=O)c2nc(Nc3ccccc3N3CCOCC3)sc2Cl)cc1,-8%,-25%,-8%,1%,54%,-2%[0.501 µM]
COc1ccccc1-n1cnnc1SCC(=O)c1c[nH]c2ccccc12,27µM*,-30%,-9%,-12%,-15%,8%[59 µM]
COC(=O)c1cnc(N2CCN(c3ccc(OC)cc3)CC2)c2ccccc12,/,25µM*,/,-13%[57 µM],22µM*,13µM*
Cn1nc(C(=O)Nc2cccc(C(F)(F)F)c2)c2c1-c1ccccc1S(=O)(=O)C2,/,1%,/,45%,1%,-5%[59 µM]
C=C(CO)C1Cc2cc(C(C)=O)ccc2O1 (centres undefined),-5%,?,8%,-19%,79µM*,4%[12.7 µM]
CC(C)NC(=O)Nc1cccs1,-3%,-14%,79µM*,28%,-2%,14µM*
COc1ccc(N2CCN(C(=O)COC(=O)COc3cccc(C(F)(F)F)c3)CC2)cc1,-7%,-29%,/,17%,-9%,?
COc1ccc(NC(=O)C2Cc3c(-c4cccc(F)c4)ccnc3O2)cc1OC (centres undefined),0%,/,/,/,/,/
COc1cc(OC)cc(C(=O)NCC(=O)Nc2ccc(-c3ccccc3)cc2)c1,5%,-9%,-1%,13%,3%,14%
COCCNC(=O)COc1ccc(OCCNC[C@H](O)COc2ccccc2)cc1,/,/,14%,/,/,29%[59 µM]
CSCC[C@H](NC(=O)[C@H](CC(C)C)N(C)C(=O)[C@@H]1CCCN1C(=O)[C@H](Cc1ccccc1)NC(=O)[C@H](Cc1ccccc1)NC(=O)CCC(C)N)C(=O)O (some centres undefined),/,/,-20%,/,/,/
C[C@H](O/N=C1/[C@H]2O[C@@H]2[C@@H](O)[C@H]2[C@H]1CCn1c(=O)n(-c3ccccc3)c(=O)n12)c1cn([C@H]2COC[C@H]2O)nn1,/,/,11%,/,/,/
SMILES,PLK1 PBD inh,JMJD2A Tudor,Sfp inh,HP1b chromo inh,BAZ2B block,G9a inh
Cc1nc2scc(C)n2c(=O)c1S(=O)(=O)Nc1ccc(N2CCOCC2)c(Cl)c1,27µM*,?,12%,-15%,-25%,7%[59 µM]
COc1ccc(OCC(=O)N2CCN(C(=O)c3cc(OC)c(OC)c(OC)c3)CC2)cc1,/,-21%,/,42%,2%,-38%[59 µM]
CCOc1cc(/C=C2\C(=O)N(CCC#N)N=C2C)ccc1OCC(N)=O,19µM*,-7%,27%,59%,-7%,71µM*
COc1ccc(C(=O)NCCn2cc(SCC(=O)NCc3ccco3)c3ccccc32)cc1,3µM*,?,?,-24%,-31%,-11%[2.33 µM]
COc1ccc(S(=O)(=O)N2CCC(C(=O)Nc3ccccc3N3CCCC3)CC2)cc1OC,-2%,-22%,8%,11%,-36%,45µM*
CCN(CC)c1ccc(NC(=O)c2sc3nc(-c4ccccc4)cn3c2C)cc1,/,28µM*,/,-37%[57 µM],7.9µM*,5µM*
COc1ccc(CNC(=O)CCn2c(=O)c3cccn3c3ccc(F)cc32)cc1,27µM*,?,10%,25%,-16%,21%
NC(N)=NN=Cc1ccnc2ccccc12,-11%,/,/,/,/,/
Cc1ccccc1OCCn1c(S(=O)(=O)O)nc2c(N)ncnc21,1%,-4%,18%,23%,-12%,13%[2.33 µM]
COc1ccccc1C(=O)N(CCN(C)C)c1nc2cc(C)cc(C)c2s1,-1%,?,2%,3%,/,?
CC(C)(C)C1CCc2c(sc3nc(SCC(=O)O)nc(N)c23)C1 (centres undefined),?,-12%,-2%,14%,-13%,28µM*
CN(CC(=O)NCC1CCCCC1)CC(=O)Nc1ccc(F)cc1,-7%,-14%,/,29%,-5%,?
CCCCCC1C(=O)N2C=C(c3ccccc3)c3ccccc3N2C1=O (centres undefined),?,56µM*,/,?,/,/
C=CC#CC[N+]1(CC#Cc2ccccc2)CCOCC1,8%,40µM*,?,35µM*,?,?
CCOCc1cnc(C)nc1NCC(=O)c1c(C)n(C)c2ccc(OC)cc12,-2%,2%,6%,13%,50µM*,14µM*
Cc1ccc(-c2n[nH]c(=O)c3ccccc23)cc1N,-8%,-10%,-1%,2%,-4%,-8%
C[C@H](N)C(=O)N[C@@H](CO)C(=O)N[C@H](C(=O)N[C@H](C(=O)N[C@H](C(=O)N[C@@H](CC(N)=O)C(=O)N[C@@H](Cc1ccc(O)cc1)C(=O)N[C@H](C(=O)O)[C@@H](C)O)[C@@H](C)O)[C@@H](C)O)[C@@H](C)O,/,/,13%,/,/,/

# Compound activity from PubChem.
